We go through 34 molecules from PubChem BioAssay.

For orientation: inhibition means the drop in the measured response relative to a control, in per cent.

Unmarked numbers belong to inactive results. Activity calls are given as the source filed them.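 Rule for the calls: active = mean inhibition above 46.5%, the solvent-only control mean plus 3 SD; inactive = the rest.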

The assay deals with Nuclear receptor coactivator 2 (Homo sapiens) (UniProt Q15596). Nature of the assay: SRC2 coactivator transcriptional activity inhibitors, confirmation, cell-based, luminescence, HEK293, triplicate (AID 652008).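 Note: 0% = DMSO-treated cells and 100% = Gossypol at 36 µM.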 The following applies: HEK293 GAL4-SRC2 luciferase reporter, at 8.9 µM, active compounds read high.
Nuclear receptor coactivator 2 (Homo sapiens), sequence (Q15596 whole entry, looked up, the tested form may be a part): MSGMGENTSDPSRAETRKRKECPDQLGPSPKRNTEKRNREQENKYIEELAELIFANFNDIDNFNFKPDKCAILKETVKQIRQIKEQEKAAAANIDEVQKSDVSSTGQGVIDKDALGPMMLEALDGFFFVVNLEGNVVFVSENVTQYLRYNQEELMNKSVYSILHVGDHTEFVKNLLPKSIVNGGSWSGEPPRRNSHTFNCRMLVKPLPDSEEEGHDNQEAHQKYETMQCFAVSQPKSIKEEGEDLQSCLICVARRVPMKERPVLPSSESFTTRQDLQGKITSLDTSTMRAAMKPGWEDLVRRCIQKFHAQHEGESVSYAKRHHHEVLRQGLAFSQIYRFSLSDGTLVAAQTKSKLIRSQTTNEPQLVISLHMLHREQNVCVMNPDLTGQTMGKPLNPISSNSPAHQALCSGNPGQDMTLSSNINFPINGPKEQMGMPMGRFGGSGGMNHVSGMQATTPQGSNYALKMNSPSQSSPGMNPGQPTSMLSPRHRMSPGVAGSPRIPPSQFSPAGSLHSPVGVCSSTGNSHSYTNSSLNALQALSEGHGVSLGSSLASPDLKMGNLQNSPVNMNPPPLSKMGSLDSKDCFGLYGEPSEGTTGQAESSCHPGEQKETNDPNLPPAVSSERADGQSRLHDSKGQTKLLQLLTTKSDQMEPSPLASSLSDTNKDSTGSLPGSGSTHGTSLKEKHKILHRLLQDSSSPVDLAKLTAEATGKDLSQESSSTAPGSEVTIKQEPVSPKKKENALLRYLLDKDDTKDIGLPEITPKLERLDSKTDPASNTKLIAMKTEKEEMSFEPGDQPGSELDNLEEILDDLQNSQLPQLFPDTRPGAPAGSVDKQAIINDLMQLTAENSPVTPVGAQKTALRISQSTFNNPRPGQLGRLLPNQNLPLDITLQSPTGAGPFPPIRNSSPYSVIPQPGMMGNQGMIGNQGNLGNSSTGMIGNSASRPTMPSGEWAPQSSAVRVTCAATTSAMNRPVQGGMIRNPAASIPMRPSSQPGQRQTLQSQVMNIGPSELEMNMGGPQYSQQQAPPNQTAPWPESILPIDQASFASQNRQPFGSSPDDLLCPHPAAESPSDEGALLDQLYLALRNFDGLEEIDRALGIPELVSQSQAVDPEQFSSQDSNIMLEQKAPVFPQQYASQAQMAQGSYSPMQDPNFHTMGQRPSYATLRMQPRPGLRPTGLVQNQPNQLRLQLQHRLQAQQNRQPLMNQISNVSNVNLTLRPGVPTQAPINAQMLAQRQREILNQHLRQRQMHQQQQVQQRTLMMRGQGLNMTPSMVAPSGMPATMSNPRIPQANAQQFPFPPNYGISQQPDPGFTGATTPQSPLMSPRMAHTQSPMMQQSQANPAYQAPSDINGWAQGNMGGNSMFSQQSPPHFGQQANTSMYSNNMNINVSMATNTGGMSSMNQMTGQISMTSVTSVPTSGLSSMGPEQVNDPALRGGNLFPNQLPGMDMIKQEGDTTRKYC
`CN(C)S(=O)(=O)N1CCC(Oc2cccc(C(=O)NC3CCCCC3)c2)CC1`: the inhibition is 13.4%. As for `O=C(Nc1ccc2c(c1)OCCO2)c1[nH]c(C(F)(F)F)nc1-c1ccccc1`, the figure is 49.1% (active); as for `CCN1CCN(C(=S)c2ccc(-c3ccccc3)cc2)CC1`, 78.8% (active). On to `O=C(Nc1ccc(OCc2ccccc2Cl)cc1)c1cccnc1`, for which the inhibition is 52.2% (active).

Consider `COc1ccc2c(=O)cc(-c3ccncc3)oc2c1OC`, for which the inhibition is 41.5%. As for `CCN(C(=O)c1cc(S(=O)(=O)N2CCCCC2)c[nH]1)c1ccc(OC)cc1`, the figure is 25.9%. As for `CCn1ccnc1CN(C)Cc1cn[nH]c1-c1ccc(F)cc1F`, the figure is 10.5%; as for `C=C1C(=O)C23CCC4C(C)(C(=O)OC)CCCC4(C)C2CCC1(O)C3` (centres undefined), 98.2% (active).

For the molecule `O=S(=O)(Nc1ccc2c(c1)OCCO2)c1cccc2nsnc12`, the inhibition was 44%. As to `Cc1noc(/C=C/c2ccco2)c1S(=O)(=O)N1CCC(C(=O)Nc2ccc(Cl)cn2)CC1`, the inhibition is 24.2%. As for `CC(C)CCNC(=O)c1sc2ccc(S(=O)(=O)N3CCCCC3)cc2c1N`, the figure is 27.6%; as for `Cn1nnnc1Sc1ncnc2scc(-c3ccc4c(c3)OCO4)c12`, 21.4%; as for `COc1ccccc1NS(=O)(=O)c1cccc(NC(=O)c2cncc(Br)c2)c1`, 21%. The result for `O=[N+]([O-])c1ccc2c(c1)-c1ccccc1C2=NO` reads 13.5%; that for `CC1CCN(c2ccc(-c3cccc(NC(=O)C(F)(F)F)c3)nn2)CC1`, 60% (active). The result for `COc1cccc(N2CCN(c3c(C#N)c(C(F)(F)F)nn3C)CC2)c1` reads 41.6%.

On to `O=C(CCl)Nc1ccc(Oc2cnc3ccccc3n2)cc1`, for which the inhibition is 46.6% (active).

`CCOC(=O)c1c(C)cc2c(CO)n[nH]c(=O)c2c1C`: the inhibition was 34.9%.

Regarding `Cc1nc2sc(C(N)=O)c(N)c2c(C)c1CC(=O)c1ccccc1`, the inhibition was 19.1%.

Take `Cc1ccc(C(=O)C(C(=O)/C=C/c2ccccc2)=C2SCCCS2)cc1`: the inhibition was 56% (active). As for `Cc1ncc(CO)c(/C=N/Nc2ccc(C(F)(F)F)cn2)c1O`, the figure is 38.8%; as for `Cc1ccc(-c2cc(C(=O)NCCCN3CCOCC3)no2)cc1`, 53.2% (active); as for `O=C(Nc1ccc(N2CCN(C(=O)c3ccco3)CC2)c(Cl)c1)c1cc2ccccc2o1`, 3.49%. Consider `Cc1ccc(C(=O)c2cccc(N)c2)cc1C`, for which the inhibition is 76.3% (active). Turning to `COc1ccc(S(=O)(=O)N2CCOCC2)cc1NC(=O)CCNC(=O)c1ccc(Br)cc1`, the inhibition was 44.6%.

In the case of `Cc1ccc(OCC(=O)NC(=S)Nc2ccccn2)c(Br)c1`, the inhibition was 37.7%. The result for `O=C1CCC2S/C(=C/Nc3ccc(C(F)(F)F)cc3)C(=O)N12` (centres undefined) reads 66.4% (active); that for `Cc1ccc(Oc2ccc(C(=O)NCc3ccncc3)cc2)cc1`, 21.1%; that for `c1ccc2c(-c3cccc4nccn34)cncc2c1`, 11%. The result for `CC(C)(C)c1cc(/C=N/O)cc(C(C)(C)C)c1O` reads 9.3%; that for `COc1ccc(-c2noc(CCCCC(=O)N3CCN(c4cc(C)ccc4C)CC3)n2)cc1`, 48.2% (active). The result for `Cc1cc(NC2CCCC2)n2ncc(-c3ccccc3)c2n1` reads 36.5%; that for `CCn1c(Oc2cccc(Br)c2)nc2c1c(=O)n(C)c(=O)n2C`, 10.2%. As to `Cc1sc2ncnc(N3CCC(C(=O)N(C)CC(=O)Nc4cccc(F)c4)CC3)c2c1C`, the inhibition was 25.1%.
